Reference: PubChem BioAssay (NCI)
The panel holds about 83,000 compounds, 20% with a hit somewhere; the sample as a whole holds those more often.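 The endpoint reported here, percent growth, reads 100 for growth as untreated, 0 for no net growth and -100 for all cells dead.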 A number with no mark means an inactive call. Calls of active or inactive are those of the source. How the source made its calls: active means growth percent below 10; inactive means the rest.

What was measured:
Assay in all cases: NCI-60 one-dose screen, 48 h (100 = growth as untreated, 0 = no growth, -100 = all killed)
Conditions in all cases: 10 µM unless noted
SR leukemia = test system: SR leukemia
RPMI-8226 leukemia = test system: RPMI-8226 leukemia
OVCAR-5 ovarian = test system: OVCAR-5 ovarian
OVCAR-4 ovarian = test system: OVCAR-4 ovarian
SK-OV-3 ovarian = test system: SK-OV-3 ovarian
IGROV1 ovarian = test system: IGROV1 ovarian
OVCAR-3 ovarian = test system: OVCAR-3 ovarian
HS 578T breast = test system: HS 578T breast
NCI/ADR-RES ovarian = test system: NCI/ADR-RES ovarian
OVCAR-8 ovarian = test system: OVCAR-8 ovarian

Compound | growth (SR leukemia) | growth (RPMI-8226 leukemia) | growth (OVCAR-5 ovarian) [%] | growth (OVCAR-4 ovarian) | growth (SK-OV-3 ovarian) [%] | growth (IGROV1 ovarian) | growth (OVCAR-3 ovarian) | growth (HS 578T breast) | growth (NCI/ADR-RES ovarian) | growth (OVCAR-8 ovarian) [%]
NS(=O)(=O)c1ccc(N=Nc2ccc(-c3nn4cc(-c5ccccc5)nc4s3)cc2)cc1 | 90.6% | 105% | 103 | 99.7% | 88.8 | 117% | 102% | 94.2% | 107% | –
Nc1ccc(Sc2ccc([N+](=O)[O-])c3nonc23)cc1 | 7.97% (active) | 79.9% | 108 | 97.8% | 96.8 | 97% | 78% | 102% | 98.8% | –
CCS(=O)(=O)c1ncnc2nc[nH]c12 | 97.8% | 95.9% | 98.1 | 106% | 95.2 | 109% | 111% | 97.6% | 104% | –
O=C(COc1ccc(/C=C2\Cc3ccc(Cl)cc3C2=O)cc1)Nc1nc2ccccc2s1 | 75.5% | 93.1% | 108 | 109% | 104 | -61.5% (active) | 104% | 91% | 99.2% | –
COc1cc(C2CC(c3cccc(Br)c3)=NN2C(C)=O)cc(OC)c1OC (stereo unspecified) | 46.3% | 4.29% (active) | 46.5 | 41.7% | 45.3 | -17.3% (active) | -22% (active) | 34.6% | -19.5% (active) | –
c1ccc(-c2nc3sc(-c4ccccc4)cn3n2)cc1 | 90.4% | 85.5% | 122 | 76.1% | 94.2 | 56.2% | 83.5% | 90.1% | 85.6% | –
c1ccc2cc(C[n+]3ccn(CCCCCCn4cc[n+](Cc5ccc6ccccc6c5)c4)c3)ccc2c1 | 69% | 65.5% | 60.4 | 40.8% | 55.6 | 58.1% | 62.4% | 68.5% | 100% | –
Cc1cc(=O)[nH]c(=O)n1Cc1cn(-c2c3ccccc3nc3ccccc23)nn1 | 11.4% | 55.5% | 120 | 106% | 96.2 | 33% | 90.7% | 100% | 106% | –
COc1ccc(-c2nc3sc(-c4ccc(Cl)cc4)cn3n2)cc1 | 51.1% | 44.9% | 52 | -63.3% (active) | 49.5 | 7.07% (active) | 24.7% | 27% | 45.6% | –
COc1cccc(Cc2nn3cc(-c4ccccc4)nc3s2)c1 | 16.3% | 33.7% | 114 | 98.4% | 103 | 86.4% | 85.5% | 106% | 101% | –
O=C1CCC(C(=O)NCCNCCNC(=O)C2CCC(=O)N2)N1 (stereo unspecified) | 103% | 95.8% | 112 | 109% | 98 | 110% | 106% | 94.1% | 105% | –
Cc1ccc2c(-c3cc(-c4ccccc4)nc(N)c3C#N)cc(=O)oc2c1 | 100% | 101% | 96.9 | 114% | 104 | 110% | 106% | 90.2% | 95.2% | –
COc1cc(/C=N/NC(=O)c2ccc(C)nc2)cc(OC)c1OC | 103% | 121% | 103 | 96.4% | 112 | 107% | 119% | 88.6% | 102% | –
C=C1C(=O)O[C@H]2[C@H]1CC/C(COC(=O)C(C)c1ccc(CC(C)C)cc1)=C\CC[C@@]1(C)O[C@@H]21 (stereo partly specified) | -1.31% (active) | -23% (active) | 74.1 | 8.73% (active) | 102 | -69% (active) | 1.75% (active) | -4.39% (active) | 14.6% | –
Cc1cc2[nH]c(=O)c3c4ncccc4cn3c2cc1C | -1.41% (active) | 2.89% (active) | – | – | 87.4 | 24.5% | -21.7% (active) | 101% | 34.3% | 39.6
CCOC(=O)c1c(C)nc2c(c1N)CC(=O)N2Cc1ccc(F)cc1 | 99.5% | 80.1% | 103 | 94.7% | 95 | 104% | 99.5% | 91.5% | 99% | –
c1cc(NCCc2ccncc2)nc(-n2cnc3ccccc32)c1 | 58.2% | 68.5% | 98 | 96.7% | 97.2 | 73.1% | 96.2% | 98.2% | 90.7% | –
CCCCNC(=O)Oc1ccc(/C(=C(\C)c2ccc(Cl)cc2)c2ccc(OCCN3CCCCC3)cc2)cc1 | 7.74% (active) | 73.4% | 71.8 | 73.5% | 68.8 | 83.5% | 80% | 85% | 85.2% | –
CCCCCCNC(=O)Oc1ccc(/C(=C(\C)c2ccc(Cl)cc2)c2ccc(OCCCN(C)C)cc2)cc1 | -13% (active) | 79% | 75.1 | 76% | 94.4 | 67% | 87.8% | 74.5% | 83.2% | –
CCCCNC(=O)Oc1ccc(/C(=C(\C)c2ccc(Cl)cc2)c2ccc(OCCN(CC)CC)cc2)cc1 | 3.33% (active) | 63.9% | 73.4 | 69.6% | 75.3 | 81.6% | 69.1% | 74.4% | 81.4% | –
COc1cc(C(=O)N2N=C(c3ccc(S(C)(=O)=O)cc3)CC2c2ccco2)cc(OC)c1OC (stereo unspecified) | 8.01% (active) | 44.6% | 89.5 | 84.1% | 84.3 | -2.69% (active) | 5% (active) | 74.9% | 63.1% | –
Cc1ccc(S(=O)(=O)Oc2ccc(NC(=O)c3ccc(Cl)cc3)cc2)cc1 | 93.6% | 97.6% | 107 | 96.5% | 98.5 | 97.8% | 103% | 107% | 99.4% | –
Cc1ccc(C(=O)NN2C(=O)CSC2c2ccc(Cl)cc2)cn1 (stereo unspecified) | 80.8% | 113% | 92.3 | 101% | 97.1 | 54.8% | 111% | 130% | 93.2% | –
CCCCCCNC(=O)Oc1ccc(/C(=C(\C)c2ccc(Cl)cc2)c2ccc(OCCN(CC)CC)cc2)cc1 | -10.8% (active) | 51.6% | 72.1 | 60.5% | 83.1 | 55.2% | 67.6% | 67.5% | 72.7% | –
CC1(C)C2CC1C1(/C=N/NC(N)=S)C(C2)C(C#N)(C#N)C1(C#N)C#N (stereo unspecified) | 4.63% (active) | 30.4% | 126 | 94.3% | 103 | 67.1% | 63.1% | 88.7% | 93.5% | –
O=c1n(Cc2ccc3ccccc3c2)ccn1Cc1ccc2ccccc2c1 | 97% | 104% | 82.1 | 69.3% | 90.5 | 91.6% | 100% | 86.9% | 86.8% | –
C=C1C(=O)O[C@H]2[C@H]1CC/C(COC(=O)CSCC(=O)OC/C1=C/CC[C@@]3(C)O[C@H]3[C@H]3OC(=O)C(=C)[C@@H]3CC1)=C\CC[C@@]1(C)O[C@@H]21 | 0.996% (active) | -2.24% (active) | 87.3 | 46.6% | 97.5 | 7.28% (active) | 3.24% (active) | 59.7% | 86.2% | –
CCc1ccc(Oc2c(-c3ccc(OCCc4cccc(C(F)(F)F)c4)cc3O)n[nH]c2C(F)(F)F)cc1 | 47.3% | 3.94% (active) | 84.3 | 22% | 64.9 | 32.8% | 0.567% (active) | 51.1% | 42% | –
